# EPAC1 ag – qHTS for Agonist of cAMP-regulated guanine nucleotide exchange factor 3 (EPAC1): primary screen | EPAC1 agonist qHTS, biochemical assay; response scale: 100% = response to 6.5 mM cAMP | Potency, µM (doses to about 154 µM), without a hit: at the highest dose activation, most hits filed as activators | 0.073% of 360,000 active | AID 720707, 2013; further: nearly all actives have a fitted effect of over 60% in size
#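 Fluorescent GDP-exchange assay: 100 nM EPAC1 with 250 nM Rap1B preloaded with BODIPY-GDP and 50 uM GDP; compounds tested as concentration series, 5 min at room temperature, then read every 5 min for 30 min (ex 480/em 540 nm); normalized to 6.5 mM cAMP.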
# EPAC2 ag – qHTS for Agonist of cAMP-regulated guanine nucleotide exchange factor 4 (EPAC2): primary screen | AID 720711, 2013 | 0.079% of 360,000 active | Potency, µM (doses to about 154 µM), inactives show at the top dose activation, hits mostly activators | Rap guanine nucleotide exchange factor 4 (Homo sapiens), Q8WZA2 | EPAC2 activation, biochemical qHTS; response scale: 100% = 6.5 mM cAMP response; further: nearly all actives have a fitted effect of over 50% in size
# Target sequence (Q8WZA2 whole entry, looked up): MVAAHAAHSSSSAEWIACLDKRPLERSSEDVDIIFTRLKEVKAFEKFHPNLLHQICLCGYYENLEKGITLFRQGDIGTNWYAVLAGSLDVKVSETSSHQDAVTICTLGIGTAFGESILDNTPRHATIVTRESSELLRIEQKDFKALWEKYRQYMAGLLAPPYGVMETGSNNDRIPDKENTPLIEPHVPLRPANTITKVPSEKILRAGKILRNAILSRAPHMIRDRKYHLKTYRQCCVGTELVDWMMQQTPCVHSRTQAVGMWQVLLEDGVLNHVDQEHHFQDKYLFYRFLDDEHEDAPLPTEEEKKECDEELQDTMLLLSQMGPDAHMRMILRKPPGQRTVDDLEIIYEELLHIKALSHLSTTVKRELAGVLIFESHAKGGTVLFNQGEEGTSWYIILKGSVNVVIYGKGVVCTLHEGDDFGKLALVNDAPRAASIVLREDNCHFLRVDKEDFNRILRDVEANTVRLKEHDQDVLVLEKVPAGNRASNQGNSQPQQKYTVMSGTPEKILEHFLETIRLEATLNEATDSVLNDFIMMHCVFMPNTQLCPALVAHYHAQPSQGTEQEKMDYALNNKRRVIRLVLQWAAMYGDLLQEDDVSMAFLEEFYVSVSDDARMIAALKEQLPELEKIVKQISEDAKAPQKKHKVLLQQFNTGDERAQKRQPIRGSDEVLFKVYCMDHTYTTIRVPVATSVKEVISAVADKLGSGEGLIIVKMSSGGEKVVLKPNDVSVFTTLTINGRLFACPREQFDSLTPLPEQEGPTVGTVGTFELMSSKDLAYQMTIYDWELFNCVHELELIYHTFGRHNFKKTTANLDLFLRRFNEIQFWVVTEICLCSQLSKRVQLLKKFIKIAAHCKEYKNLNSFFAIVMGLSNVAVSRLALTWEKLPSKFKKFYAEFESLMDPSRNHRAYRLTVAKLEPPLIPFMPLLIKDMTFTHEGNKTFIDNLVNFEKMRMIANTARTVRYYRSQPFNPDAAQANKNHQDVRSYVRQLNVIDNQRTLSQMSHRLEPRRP
#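 Compounds were titrated in qHTS against a Rap1B-BODIPY-GDP (250 nM) complex with EPAC2 (100 nM) and GDP (50 uM). BODIPY-GDP release tracked at 480/540 nm over 30 min at room temperature, normalized to 6.5 mM cAMP.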
# EPAC2 antag – qHTS for Antagonist of cAMP-regulated guanine nucleotide exchange factor 2 (EPAC2): primary screen. 0.18% of 360,000 active. EPAC2 GEF exchange of Rap1B-BODIPY-GDP, fluorescence. Potency, µM (top dose mostly 114 µM), inactives show at the highest dose activity, negative = inhibition, most hits filed as inhibitors. Rap guanine nucleotide exchange factor 4 (Homo sapiens), Q8WZA2; further: on the % scale 0 is the no-effect control and ±100 the full control effect; nearly all actives have a fitted effect of over 45% in size
# EPAC1 antag – qHTS for Antagonist of cAMP-regulated guanine nucleotide exchange factor 3 (EPAC1): primary screen; 0.14% of 360,000 active; Potency, µM (highest dose often 115 µM), inactives show top-dose activity change, negative = inhibition, hits mostly inhibitors; AID 720709, 2013; Rap guanine nucleotide exchange factor 3 (Homo sapiens), O95398; EPAC1 GEF assay, Rap1b-BODIPY-GDP exchange fluorescence;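 further: plate controls were vehicle for no effect and positive control for full effect; nearly all actives have a fitted effect of over 50% in size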
# B2AR arrestin – qHTS assay of beta-arrestin-biased ligands of beta2-adrenergic receptor; 0.02% of 330,000 active; beta-arrestin recruitment to beta2AR, cell-based reporter; AID 492947, 2010; Potency, µM (highest dose often 46.1 µM), for the others: top-dose activation, most hits filed as activators;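 further: 0% = DMSO controls and full agonism = EC100 isoproterenol or metaproterenol; nearly all actives have a fitted effect of over 65% in size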
# * = called active by the depositor; ? = inconclusive; nt = not tested or not shown. In the library only some 0.4% were active in any assay of this set; here they are far more common. The call rests on the fitted dose curve; in most records, active means well fitted curve in the direction sought with a large enough effect; inconclusive means small, poorly fitted or top-dose-only effect, or another doubt; inactive means no such curve, though single readings can be large; an effect the other way counts as inactive or inconclusive. Potency means the concentration at half of the fitted maximal effect.
SMILES,EPAC1 ag,EPAC2 ag,EPAC2 antag,EPAC1 antag,B2AR arrestin
CN1OC[C@@H]2CN(Cc3ccc(Cl)cc3)[C@H](c3ccc(N4CCCCC4)cc3)C[C@@H]21,3.3%,6.6%,-19.5%,-12.3%,nt
Cc1ccc(Nc2nnc(SCC(=O)NC3CC3)s2)cc1,-1.1%,0.9%,3.0%,-2.2%,0.0%
Nc1ccc2c3c(cccc13)C(=O)N(c1ccccc1)C2=O,100µM*,100µM*,420.7%,454.2%,-0.1%
Cc1c(Cc2ccccc2)c(=O)oc2cc(OC(C)C(=O)NCC3CCC(C(=O)O)CC3)c(Cl)cc12 (stereo unspecified),-15.9%,-5.6%,5.8%,-16.9%,-0.2%
COc1ccc(CC(=O)Nc2nc(-c3cccnc3)cs2)cc1,-9.6%,-10.2%,-3.0%,12.6µM*,-0.2%
CN=c1scc(-c2cccs2)n1/N=C/c1ccc(O)c(O)c1O,8.8%,0.4%,-3.5%,?,0.1%
Clc1cccc(Cl)c1C1Nc2cccc3cccc(c23)N1,7.4%,10.5%,56.2µM*,?,?
Cc1ccc(N2N=C(C(=O)O)CCC2=O)cc1Cl,-3.0%,-0.6%,-1.0%,5.9%,-0.4%
CCCC(=O)N1CCc2cc(OC)c(OC)cc2C1COc1ccccc1OC (stereo unspecified),-3.7%,6.4%,-3.8%,10.6%,0.2%
COc1ccc(OC)c(C2C3CN(C(C)C)CC=C3C(C#N)=C(N)C2(C#N)C#N)c1 (stereo unspecified),13.2%,6.0%,?,-3.4%,13.5%
COc1cc2c(cc1OC)CN(C(=O)c1cc(Cl)nc(Cl)c1)CC2,-10.9%,8.9%,1.8%,4.3%,0.1%
COc1ccc(C(O)c2ncc(-c3ccccc3Cl)[nH]2)cc1 (stereo unspecified),-2.1%,1.0%,3.5%,8.0%,nt
CCOC(=O)c1[nH]c2ccc(C(=O)OC)cc2c1C(=O)OCC,-7.9%,1.1%,-9.6%,-9.6%,-0.3%
COc1ccccc1N1CCN(C(=O)c2ccc(S(=O)(=O)N3CCCC3)cc2)CC1,-5.4%,7.94µM*,6.8%,1.0%,0.1%
CCCc1[nH]c2ccc(C#N)cc2c1CCC,-23.2%,-1.3%,28.2µM*,-27.0%,0.6%
Cc1ccccc1/C=C/c1cc[n+](C)cc1,-0.2%,2.7%,6.7%,-15.4%,-0.2%
C[C@H](NC(=O)C1(c2ccccc2)CCN(C(=O)OC(C)(C)C)CC1)C(=O)N[C@@H](C(=O)O)c1ccccc1,2.7%,0.5%,17.3%,1.3%,0.0%
Cc1cc2c(cc(C(=O)OCC(=O)NC3CCCCC3)n2C)o1,-7.5%,-2.0%,-5.5%,?,nt
CCNC(=S)Nc1ccc(N2CCCCC2)cc1,7.3%,3.7%,4.4%,7.5%,-0.1%
O=C(NCCCO)Nc1ccc2nc(-c3ccco3)c(-c3ccco3)nc2c1,nt,nt,nt,nt,-1.5%
c1ccc(NN(Cc2ccccn2)c2ccccc2)cc1,-0.5%,17.5%,14.1µM*,-14.3%,nt
Cc1cccc(N2CCN(S(=O)(=O)c3ccc(Cl)nc3)CC2C)c1 (stereo unspecified),7.8%,-3.5%,2.0%,-5.0%,0.1%
C/C(=N\NC(=O)CC#N)c1cc2ccc(O)cc2oc1=O,10.8%,112µM*,241.0%,13.2%,-0.7%
Fc1cccc(Cl)c1C1Nc2cccc3cccc(c23)N1,0.3%,6.0%,?,-17.4%,?
O=C(Cc1c(Cl)cccc1Cl)Nc1ccc(S(=O)(=O)Nc2ncccn2)cc1,10.2%,4.4%,10µM*,7.7%,-0.9%
SMILES,EPAC1 ag,EPAC2 ag,EPAC2 antag,EPAC1 antag,B2AR arrestin
NS(=O)(=O)c1ccc(NC(=O)Cc2c(F)cccc2Cl)cc1,1.0%,-2.0%,28.2µM*,-18.1%,-0.5%
Oc1ccccc1C=NNC(=S)NN=Cc1ccccc1O,8.7%,11.6%,3.5%,79.4µM*,nt
Cc1cc(O)c(C(=O)/C=C/c2cccc([N+](=O)[O-])c2)c(=O)o1,-5.6%,5.9%,-4.0%,56.2µM*,-0.3%
O=C(Nc1cccs1)Nc1ccccc1Cl,-3.7%,6.3%,22.4µM*,-21.5%,-0.3%
C=CC[C@H](CC(=O)NCCO)C(=O)NCCOC(=O)[C@@H](CC=C)CC(=O)OC(C)(C)C,5.6%,0.6%,11.1%,14.6%,-0.1%
Cc1ccc2nc(SCC(=O)c3c(N)n(C4CC4)c(=O)[nH]c3=O)[nH]c2c1,-9.2%,27.0%,70.8µM*,-8.6%,-0.3%
COc1cc(/C=C(\C#N)c2nc3ccc(C)cc3[nH]2)c([N+](=O)[O-])cc1OC,-5.6%,6.0%,-3.8%,-18.5%,-0.5%
CC(C)n1cc(CN2CCN(CCc3ccccc3)C(CCO)C2)cn1 (stereo unspecified),-6.1%,-3.3%,-13.3%,-2.5%,0.1%
CCOC(=O)Nc1sc(C)nc1-c1ccccc1,5.4%,7.0%,-6.3%,-0.6%,-0.3%
Cc1[nH]n(C(N)=S)c(=O)c1C(c1ccccc1)C(C#N)C#N (stereo unspecified),-8.5%,1.3%,16.8%,12.8%,-0.5%
COc1cc2c(cc1OC)C1(C)N(CC2)C(C(C)=O)=NN1c1ccc(Cl)cc1 (stereo unspecified),15.1%,17.5%,25.1µM*,-20.5%,0.3%
C=CC[C@H](CC(=O)OC(C)(C)C)C(=O)OC[C@@H]1CCCN1C(=O)[C@@H](CC=C)CC(=O)N[C@H](CO)Cc1ccccc1,-22.6%,-0.8%,-0.4%,-0.1%,-0.1%
Cc1nc2ccccc2c(=O)n1/N=C/c1ccccc1O,9.8%,-2.5%,-0.5%,79.4µM*,4.3%
CCN1CCc2c(sc(NC(=O)Cc3ccccc3)c2C(N)=O)C1,-11.4%,8.7%,5.4%,3.1%,0.1%
COc1ccc(OC)c(-c2csc(NC(=O)COC(=O)c3ccc(NC(=O)CC#N)cc3)n2)c1,9.8%,1.1%,0.5%,79.4µM*,-0.1%
CC(=O)N1CC=C2C(C#N)=C(N)C(C#N)(C#N)C(CCc3ccccc3)C2C1 (stereo unspecified),19.5%,23.8%,-22.0%,-1.6%,0.1%
COc1ccc(C(C)=O)cc1COc1ccc(F)cc1,14.6%,13.6%,56.2µM*,-29.9%,0.0%
